# Measurements as given in PubChem BioAssay (NCATS).
# Values without a mark were called inactive. How the calls were made is not given here.
# Tested on: HIV-1 nucleocapsid protein NCp7 (binding to TG oligonucleotide)
# Experiment: HIV Nucleocapsid (AID 346);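 further: potency is for inhibitors that block NC binding and lower polarization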
# Conditions: HIV-1 NC / fluorescein-TGTGTGTG probe, fluorescence polarization
# How it was run: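 Fluorescence polarization readout: labelled TG4xF oligo (10 nM) with 100 nM nucleocapsid protein, high-salt (250mM NaCl) Hepes pH 7.5 buffer containing zinc and fresh reducing agents. Compounds added by pin tool; incubation 1 hr, room temperature.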
# Potency means the concentration at half of the fitted maximal effect.
row,SMILES,Potency [µM]
1,Cc1nc2cnc(N3CCOCC3)nc2n(Cc2cccs2)c1=O,> 20
2,COc1ccc(Oc2ncc3nc(CCc4ccccc4)c(=O)n(CCC#N)c3n2)cc1,> 20
3,O=c1cnc2cnc(N3CCOCC3)nc2n1Cc1ccc(F)cc1,20.6
4,Cn1cc(-c2nc3cncnc3n(CCN)c2=O)c2ccccc21,> 20
5,CCNc1ncc2nc(-c3cc(F)cc(F)c3)c(=O)n(C)c2n1,> 20
6,COc1ncc2nc(-c3cc(F)cc(F)c3)c(=O)n(C3CC3)c2n1,> 20
7,Cc1cnc(CNc2cc(-c3ccc4c(c3)OCO4)ncn2)cn1,> 20
8,Cn1cccc1C(=O)N1CCC2(CC1)CN(C(=O)Nc1ccccc1)C2,> 20
9,COc1cccc(Cn2c(=O)c(-c3ccc(Cl)cc3)nc3cnc(N4CCN(C)CC4)nc32)c1,> 20
10,CN1CCN(c2ncc3nc(-c4cn(C)c5ccccc45)c(=O)n(C)c3n2)CC1,> 20
11,O=C(c1cnccn1)N1CCC2(CC1)CN(C(c1ccccc1)c1ccccc1)C2,> 20
12,CCNc1ncc2nc(CCc3ccccc3)c(=O)n(CCC#N)c2n1,> 20
13,CN(C)c1nc(-c2ccc3c(c2)OCO3)nc2ccccc12,> 20
14,COc1cccc(Cn2c(=O)c(-c3ccc(Cl)cc3)nc3cnc(N(C)C)nc32)c1,> 20
15,c1cncc(CNc2nc(-c3ccoc3)nc3ccccc23)c1,> 20
16,N#Cc1cccc(NC(=O)N2CCC3(CC2)CCN(C(=O)c2cnccn2)CC3)c1,> 20
17,CC(=O)N1CCC2(CC1)CCN(c1cccc(-c3ccccc3)c1)CC2,> 20
18,COCC(=O)N1CCC2(CCCN(c3ccccc3)C2)CC1,> 20
19,COc1ccc(CNc2ccnc(-c3ccc4c(c3)OCO4)n2)c(OC)c1,> 20
20,CN(C)C(=O)c1ccc(-c2cc(NCc3cccnc3)ncn2)cc1,> 20

row,SMILES,Potency [µM]
1,O=C(c1ccco1)N1CCC2(CC1)CCN(c1cccc(-c3ccccc3)c1)CC2,> 20
2,COCC(=O)N1CCC2(CCCN(Cc3nccs3)C2)CC1,> 20
3,O=c1c(-c2cc(F)cc(F)c2)nc2cnc(Oc3ccccc3)nc2n1C1CC1,> 20
4,COc1ccccc1CNc1cc(-c2ccccc2OC)ncn1,> 20
5,Cc1cnc(CNc2ncnc3ccc(-c4c(C)noc4C)cc23)cn1,> 20
6,Cn1c(=O)c(-c2ccccc2)nc2cnc(Oc3ccccc3)nc21,> 20
7,COc1ccc2[nH]cc(CCNc3cc(-c4cccc(C#N)c4)ncn3)c2c1,> 20
8,Cn1cccc1C(=O)N1CCC2(CC1)CN(c1cccc(-c3ccccc3)c1)C2,> 20
9,COc1ncc2nc(-c3ccccc3)c(=O)n(Cc3cccs3)c2n1,> 20
10,COc1ccccc1CN1CC[C@@]2(CCCN(C(=O)c3cccc(F)c3)C2)C1,> 20
11,CS(=O)(=O)N1CCC2(CC1)CN(C(=O)Nc1cccc(F)c1)C2,> 20
12,CNc1nc(-c2ccccc2C)nc2ccccc12,> 20
13,O=c1c(-c2ccc(F)cc2)nc2cnc(N3CCOCC3)nc2n1Cc1ccc(F)cc1,> 20
14,CS(=O)(=O)Nc1cccc(-c2ccc3ncnc(Nc4ccc(F)cc4)c3c2)c1,> 20
15,c1ccc(C(c2ccccc2)N2CC[C@@]3(CCCNC3)C2)cc1,> 20
16,O=C(c1cc(C(F)(F)F)cc(C(F)(F)F)c1)N1CCC2(CCCN(Cc3ccccc3)C2)CC1,> 20
17,Cc1noc(C)c1-c1nccc(N2CCN(C)CC2)n1,> 20
18,COc1ccc(CNc2ncncc2-c2ccccc2C)c(OC)c1,> 20
19,O=c1cnc2cnc(Oc3ccccc3)nc2n1C[C@H]1CCCO1,> 20
20,Cc1ccccc1-c1nc(NCCN2CCOCC2)c2ccccc2n1,> 20
